From PubChem BioAssay
TDP1 cell CPT = DT40-hTDP1 cell growth loss with CPT; chicken DT40 Tdp1-/-;hTDP1 cells + 20 nM CPT, ATP luminescence, 48 h; Potency, µM (titrated, usually from 46.2 µM), inactives show top-dose activity change, negative = growth inhibition, hits mostly inhibitors; 420,000 compounds, 12% hits; AID 686979; further: potency means the concentration at half of the fitted maximal effect; nearly all actives have a fitted effect of over 55% in size
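Cell growth measured by CellTiter-Glo luminescence after a minimum 48 h, 37 C compound exposure with 20 nM CPT in Tdp1-knockout DT40 cells stably expressing hTDP1, seeded 400/well; qHTS titration format.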
TDP1 cell noCPT = qHTS for Inhibitors of human tyrosyl-DNA phosphodiesterase 1 (TDP1): qHTS in cells in absence of CPT; DT40 Tdp1-/- hTDP1 cells, no CPT, ATP luminescence, 48 h; Potency, µM (titrated, usually from 46.2 µM), without a hit: at the highest dose activity change, negative = growth inhibition, actives largely listed as inhibitors; 420,000 compounds, 15% hits; AID 686978, 2013; further: potency means the concentration at half of the fitted maximal effect; nearly all actives have a fitted effect of over 55% in size
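A cellular qHTS used chicken DT40 cells lacking endogenous Tdp1 but carrying stably transfected human TDP1. Compounds were applied without camptothecin, and cell growth kinetics were judged by ATP-dependent luminescence after ≥48 hr.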
RORgamma inh = ROR gamma (mouse) transcription inhibition | Drosophila S2 Gal4-RORgamma UAS-luciferase reporter, 20 h | AID 2551 | P51450 | 310,000 compounds, 5.4% hits | Potency, µM (top dose mostly 53.6 µM), inactives show at the top dose activity change, negative = inhibition, actives largely listed as inhibitors; further: potency means the concentration at half of the fitted maximal effect; nearly all actives have a fitted effect of over 60% in size
Target sequence (P51450 whole entry, looked up, the tested form may be a part): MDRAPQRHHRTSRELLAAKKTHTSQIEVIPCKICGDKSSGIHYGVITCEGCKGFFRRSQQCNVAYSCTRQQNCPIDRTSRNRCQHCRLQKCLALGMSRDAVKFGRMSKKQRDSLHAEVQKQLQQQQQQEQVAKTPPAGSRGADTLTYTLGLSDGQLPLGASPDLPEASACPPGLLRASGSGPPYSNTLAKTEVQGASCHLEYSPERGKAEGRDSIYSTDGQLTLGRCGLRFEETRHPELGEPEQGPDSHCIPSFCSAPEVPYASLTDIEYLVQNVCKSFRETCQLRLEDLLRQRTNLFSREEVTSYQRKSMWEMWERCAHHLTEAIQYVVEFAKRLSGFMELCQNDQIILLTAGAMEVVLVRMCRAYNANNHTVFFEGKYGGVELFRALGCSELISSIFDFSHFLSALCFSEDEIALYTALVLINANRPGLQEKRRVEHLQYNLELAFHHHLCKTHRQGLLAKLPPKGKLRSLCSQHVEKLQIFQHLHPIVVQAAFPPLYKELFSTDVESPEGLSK
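Using a luciferase readout, inhibitors were identified by reduced reporter activity in Drosophila cells coexpressing a copper-inducible Gal4–ROR gamma fusion and UAS-driven Photinus luciferase, incubated 20 hr after 700 uM copper sulfate.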
Gal4-VP16 FLuc = inhibits Gal4-VP16 luciferase reporter, ROR gamma counter-screen | Drosophila S2 Gal4-VP16 UAS-luciferase, luminescence, 20 h | Potency, µM (highest dose often 53.6 µM), for inactives: top-dose activity, negative = inhibition, most hits filed as inhibitors | 310,000 compounds, 3.5% hits;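 further: Gal4-VP16 expression switched on by copper sulfate through the metallothionein promoter; potency means the concentration at half of the fitted maximal effect; nearly all actives have a fitted effect of over 50% in size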
LDHA inh = LDHA (human) enzyme inhibition; activity change, % (values are at about 110 or 230 µM); 480,000 compounds, 0.15% hits; AID 1347041; purified LDHA, NADH/diaphorase-resazurin fluorescence; active compounds read low; P00338; in the data active means activity change below about -30%; inconclusive means mostly about -25% to -30%;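 further: plate controls were DMSO wells for no effect and wells without enzyme for full effect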
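Enzyme activity of human lactate dehydrogenase 5 (2 nM; 0.06 mM NADH, 0.2 mM pyruvate, 5 min, RT) is measured via a resazurin/diaphorase fluorescence readout of residual NADH.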
IL1B secr inh = inflammasome signaling inhibition, IL-1 beta readout. THP-1 LPS/ATP IL-1B secretion, AlphaLISA, 16 h; active compounds read low. activity change, % at 57.5 µM. 360,000 compounds, 4.7% hits. AID 743279; in the data active means activity change below about -50%; inconclusive means mostly about -30% to -49%
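THP-1 cells pretreated 1 hr with compounds (up to 57.5 uM final), then stimulated with LPS (250 ng/mL final) plus ATP (1.25 mM final); secreted IL-1B measured by AlphaLISA after 16 hr, decreased signal indicating inhibition.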
* = called active by the depositor; i = inactive; ? = inconclusive; / = no result shown. Shown are actives, neighbours in structure and some others; about 18% of the full set was active somewhere. Unless noted, the call rests on the fitted dose curve; in most records, active means well fitted curve in the direction sought with a large enough effect; inconclusive means small, poorly fitted or top-dose-only effect, or another doubt; inactive means no such curve, though single readings can be large; an effect the other way counts as inactive or inconclusive. Unless noted, on the % scale 0 is the no-effect control and ±100 the full control effect.

SMILES | TDP1 cell CPT | TDP1 cell noCPT | RORgamma inh | Gal4-VP16 FLuc | LDHA inh | IL1B secr inh
N#Cc1c(N)n(CCNC(=O)c2ccccc2)c2nc3ccccc3nc12 | -19% | -8% | ? | 3% | -1 | -9
COCCn1c(C)cc(C(=O)Cn2cnc3c2c(=O)n(C)c(=O)n3C)c1C | / | / | / | / | -7 | /
NC(=S)NN=C1CCCCCCCCCCCCC1 | / | / | / | / | -2 | /
CSc1ccc(Cl)c(C(=O)NCCC2=CCCCC2)c1 | / | / | / | / | 6 | /
O=C(C[N+]1(CC#Cc2ccccc2)CCOCC1)c1ccccc1 | ? | 16µM* | -8% | -6% | 10 | -19
CCOc1cc(N2CCOCC2)c(OCC)cc1NC(C)C(=O)N1CCC(C)CC1 (stereo unspecified) | ? | 26µM* | 26% | ? | 29 | -4
COc1ccc2nc(NC(=O)c3ccccc3O)sc2c1 | -22% | ? | 7.1µM* | ? | 3 | -2
Cc1cccc(-c2cccc(NC(=O)C3CCCN(C(=O)c4ocnc4C)C3)c2)c1 (stereo unspecified) | 23µM* | 21µM* | ? | 1% | -6 | 0
C=CCNC(=O)NC(C)CC (stereo unspecified) | / | / | / | / | 1 | /
CCOc1ccc(C(=O)C(C)OC(=O)c2ccc(C(N)=O)cc2)cc1 (stereo unspecified) | / | / | / | / | -5 | /
COc1ccc2nc(-c3ccccn3)[nH]c2c1 | -17% | -10% | / | / | 3 | 0
CN(C)CCCN(C(=O)c1ccc(S(=O)(=O)N2CCCCCC2)cc1)c1nc2cc3c(cc2s1)OCO3 | ? | ? | / | / | 0 | -12
COc1ccccc1-c1nn2c(=O)cc(CN3CCN(C(=O)/C=C/c4ccccc4)CC3)nc2s1 | ? | 23µM* | / | / | 0 | /
CC1CCc2nc(NC(=O)CN3CCN(c4ccccc4)CC3)sc2C1 (stereo unspecified) | ? | 21µM* | ? | 4% | 0 | 13
O=C(Nc1ccccc1)N1c2ccccc2Sc2ccccc21 | / | / | / | / | -1 | /
COc1ccccc1CN(C)CC(=O)N(C)c1c(N)n(Cc2ccccc2)c(=O)[nH]c1=O | / | / | / | / | -1 | /
CS(=O)(=O)c1ccc2nc(NC(=O)c3ccccc3)sc2c1 | -27% | ? | 11µM* | ? | 2 | 18
Cc1ccoc1C(=O)OCc1ccccc1C#N | / | / | / | / | 1 | /
COCCn1c(N)c(C(=O)OCc2ccccc2)c2nc3ccccc3nc21 | -8% | ? | ? | 14µM* | 20 | 8
O=C(Nc1cccc(O)c1)c1cc(-c2ccc3c(c2)OCO3)on1 | -15% | ? | 4µM* | 1.4µM* | 0 | -8
CCC(C)NC(=O)c1csc2c1CCCCC2 (stereo unspecified) | -9% | -9% | 11% | 1% | -6 | 10
Cn1c(=O)c2c(nc(NCC(O)c3ccccc3)n2C)n(C)c1=O (stereo unspecified) | / | / | / | / | -6 | /
CCC12CC1(C(=O)OC)C(=O)N1CCc3c([nH]c4ccccc34)C12 (stereo unspecified) | 1% | -13% | / | / | -9 | -59*
CCOC(=O)COc1c(OC)cc(Cl)cc1C1Nc2ccccc2C(=O)N1c1ccccc1 (stereo unspecified) | -27% | -26% | 22% | 5% | -2 | 13
CC1CC(C)CN(C(=O)C2CCN(S(=O)(=O)c3ccc4c(c3)CC(C)N4C(=O)C3CC3)CC2)C1 (stereo unspecified) | 16µM* | ? | 8% | 1% | 2 | ?
SMILES | TDP1 cell CPT | TDP1 cell noCPT | RORgamma inh | Gal4-VP16 FLuc | LDHA inh | IL1B secr inh
CCCCn1nnnc1C(CCSC)N1CCN(C/C=C/c2ccccc2)CC1 (stereo unspecified) | ? | ? | / | / | -6 | -26
O=C(NCC(c1cccnc1)N1CCN(c2ccc(F)cc2)CC1)OCc1ccccc1 (stereo unspecified) | ? | 15µM* | 13µM* | ? | -3 | -17
CCn1c2ccccc2c2cc(NC(=O)CN3CCCC3)ccc21 | -14% | -22% | -11% | 4% | -8 | -69*
CCOC(=O)c1sc2nc3c(SCC(=O)O)cc(C(=O)c4cc(F)ccc4O)cn3c(=O)c2c1C | -10% | -12% | -7% | -2% | -11 | 14
Cc1ccc(NC(=S)N2CCN(c3ccccc3F)CC2)c(C)c1 | ? | ? | 8.9µM* | 7.1µM* | 0 | 13
CCCCN(C)C(=O)c1ccc(S(=O)(=O)NCc2ccco2)cc1 | / | / | / | / | -3 | /
CCOc1cc(/C=C2\NC(=O)NC2=O)ccc1OCc1ccc(Cl)cc1 | / | / | / | / | 10 | /
CCc1nc(C)c(C(=O)N2CCCC(C(=O)Nc3cccc(-c4cccc(C)c4)c3)C2)o1 (stereo unspecified) | 13µM* | 10µM* | ? | ? | 0 | -82*
COc1cccc(NC(=O)Cn2c(=O)n(CCc3cccc(C)c3)c(=O)c3ccccc32)c1 | -22% | -26% | / | / | -10 | /
O=C(COc1ccccc1C(=O)Nc1ccccc1)Nc1ccccc1F | ? | 16µM* | / | / | -2 | /
O=C(NC1CCCCC1)C(c1ccc(C(F)(F)F)cc1)n1c(=O)c(-c2cc3ccccc3[nH]2)nc2ccccc21 (stereo unspecified) | 15µM* | ? | / | / | -9 | 70
CC(C)(CN1CCN(Cc2ccccc2)CC1)NS(=O)(=O)c1ccc(Cl)cc1 | 16µM* | 18µM* | 8% | 2% | 1 | -25
CC1=C(C(=O)OC2CCCCCC2)C(c2ccc(Cl)cc2)CC(=O)N1 (stereo unspecified) | ? | ? | / | / | -12 | /
O=C(C1CCCCC1)N(Cc1nc2sc3c(c2c(=O)[nH]1)CCCC3)Cc1cccs1 | ? | 13µM* | 11µM* | ? | 0 | 14
CC1=C(C(=O)NCc2ccccc2)C(c2ccccc2)NC(=S)N1 (stereo unspecified) | / | / | / | / | 6 | /
Ic1cccc(-c2nc(-c3ccccn3)no2)c1 | / | / | / | / | -5 | /
CC1=CC(=O)C(C(C)C)=C/C1=N/OC(=O)c1cccc([N+](=O)[O-])c1 | 23µM* | 12µM* | 1µM* | ? | 7 | -101*
C#CCN(C[C@H]1[C@H](OC(=O)NC2CCCC2)[C@H](OC(=O)NC2CCCC2)C[C@@H](C(=O)OC)[C@H]1C(=O)OC)S(=O)(=O)c1ccc(C)cc1 | 13µM* | 16µM* | / | / | -5 | -60*
CC[n+]1c(C)sc2cc(OC)ccc21 | 2.6µM* | 2.9µM* | 0% | 2% | -6 | -67*
CN(Cc1ccc(C(=O)NC2CC2)cc1)C(=O)c1cc(=O)[nH]c2ccccc12 | / | / | / | / | 1 | /
Nc1c(C(=O)O)cccc1[N+](=O)[O-] | / | / | / | / | 3 | /
Cc1cc(C)c2cc(C(=O)N3CCN(c4ncccc4C(F)(F)F)CC3)[nH]c2c1 | ? | 15µM* | 30% | 1% | 10 | -20
O=C(Nc1cccc(S(=O)(=O)N2CCCC2)c1)c1ccc2ccccc2n1 | 21µM* | 23µM* | 43% | 9% | -9 | ?
Nc1nccnc1C(=O)NCCC12CC3CC(CC(C3)C1)C2 | / | / | / | / | -6 | /
